The nature of test [1]: Nuclear factor erythroid 2-related factor 2/antioxidant responsive element (Nrf2/ARE) small molecule agonists: qHTS cell viability counter screen in human keratinocytes (AID 1919968; active means well fitted curve in the direction sought with a large enough effect in the repeat runs; an effect the other way counts as inactive or inconclusive; further: nearly all actives have a fitted effect of over 55% in size; further: potency means the concentration at half of the fitted maximal effect). In a few lines: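 Stably transfected HaCaT (KeratinoSens), 1,500/well. Test agents in DMSO were applied for 23 h, 37 C/5% CO2. CellTiter-Fluor was incubated 1 h before the fluorescence read.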

The nature of test [2]: Nuclear factor erythroid 2-related factor 2/antioxidant responsive element (Nrf2/ARE) small molecule agonists: luciferase reporter gene qHTS assay in human keratinocytes (AID 1919969). Further: nearly all actives have a fitted effect of over 35% in size. Further: potency means the concentration at half of the fitted maximal effect. A general note: A reporter such as luciferase makes a cellular process visible.
The target in test [3] is Gonadotropin-releasing hormone receptor (Homo sapiens) (UniProt P30968). Briefly: Human gonadotropin-releasing hormone receptor (GnRHR) small molecule agonists, calcium flux assay in GnRHR-HEK293 cells (AID 1920063). Further: nearly all actives have a fitted effect of over 35% in size. An outline of the steps: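 Stable human GnRHR HEK293 line. 18 h plating, then calcium dye for 1 h at 37 C. Agonist-mode compound addition from DMSO stocks; fluorescence monitored 3 min.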
Sequence of Gonadotropin-releasing hormone receptor (Homo sapiens) (P30968 whole entry, looked up): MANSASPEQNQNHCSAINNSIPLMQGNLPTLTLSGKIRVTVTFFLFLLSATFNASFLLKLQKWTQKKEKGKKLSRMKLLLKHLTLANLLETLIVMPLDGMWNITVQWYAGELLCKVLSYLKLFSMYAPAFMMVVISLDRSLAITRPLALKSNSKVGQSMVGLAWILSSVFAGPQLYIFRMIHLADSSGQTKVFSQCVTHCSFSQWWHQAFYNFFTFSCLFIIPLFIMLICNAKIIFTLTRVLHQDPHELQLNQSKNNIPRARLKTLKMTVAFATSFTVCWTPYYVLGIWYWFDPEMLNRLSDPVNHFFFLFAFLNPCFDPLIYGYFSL
Background: A change in cytosolic calcium serves as a functional read-out for many receptors and channels.

Test [4] has as its target KiSS-1 receptor (Homo sapiens) (UniProt Q969F8). The test can be described thus: Human kisspeptin (KISS1R) small molecule agonists, calcium flux assay in KISS1R-HEK293 cells (AID 1920064; active means well fitted curve in the direction sought with a large enough effect in the repeat runs; an effect the other way counts as inactive or inconclusive). An outline of the steps:
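After overnight (18 h) culture at 37 C/5% CO2, human KISS1R-HEK293 cells received calcium dye for 1 h, then test compound; emission at 540 nm (excitation 480 nm) was tracked for 3 min.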

Test [5] in a line: G protein-coupled receptor (GPCR) small molecule agonists, calcium flux assay: HEK293 wild type cell line counter screen (AID 1920065). In a few lines:
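Following 18 h incubation at 37 C/5% CO2, plates got calcium dye for 1 h; compounds, ATP or DMSO were then pinned in and fluorescence followed kinetically (480/540 nm).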

Test [6] can be described thus: p53 small molecule agonists, cell-based qHTS assay with human liver microsomes (AID 1963577). In a few lines: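 p53RE-bla cells, 4,000/well, compound added after 5 h, with human liver microsomes 0.5 mg/mL and NADPH 0.5 mg/mL final; 16 h at 37 C, then LiveBLAzer 2 h RT, fluorescence.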
(In qHTS, concentration-response curves come from the screen itself.)

Test [7] in a line: p53 small molecule agonists, cell-based qHTS assay with rat liver microsomes (AID 1963578). In a few lines: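 p53RE-bla cells, 4,000/well, pre-incubated 5 h, then given compounds plus rat liver microsomes (0.5 mg/mL final) and NADPH (0.5 mg/mL final). Incubation 16 h at 37 C; beta-lactamase reporter read by LiveBLAzer fluorescence after 2 h at room temperature.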
A short description of test [8]: p53 small molecule agonists, cell-based qHTS assay with human liver microsomes: qHTS cell viability counter screen (AID 1963579). Further: nearly all actives have a fitted effect of over 45% in size. In a few lines: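 p53RE-bla cells, 4,000/well, dosed 5 hours after plating, with human liver microsomes (0.5 mg/mL final) plus NADPH (0.5 mg/mL final), 16 hours at 37 C. Viability read as CellTiter-Glo luminescence after 30 min at room temperature.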

Test [9] in a line: p53 small molecule agonists, cell-based qHTS assay with rat liver microsomes: qHTS cell viability counter screen (AID 1963580). Further: nearly all actives have a fitted effect of over 45% in size. An outline of the steps:
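Cytotoxicity counter screen: intracellular ATP measured by CellTiter-Glo luminescence in the same wells as the beta-lactamase reporter read, on HCT-116 p53RE-bla cells exposed 16 h at 37 C to compounds with rat liver microsomes and NADPH, each 0.5 mg/mL final.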

A short description of test [10]: p53 small molecule agonists, cell-based qHTS assay: qHTS cell viability counter screen (AID 1963581). Further: nearly all actives have a fitted effect of over 45% in size. In a few lines:
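qHTS counter screen: 16 h compound exposure at 37 C of p53RE-bla HCT-116 cells (4,000 per well, seeded 5 h prior), cell viability by ATP luminescence.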

Test [11] can be described thus: p53 small molecule agonists, cell-based qHTS assay (AID 1963582; active means well fitted activation curve with a large enough effect in the signal ratio in the repeat runs, not every such curve was filed as active; the % refers to the signal ratio). In a few lines:
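Measured: fluorescence from cleaved LiveBLAzer substrate. System: p53RE-bla cells, 16 h compound treatment at 37 C, 2 h substrate step at room temperature.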

The nature of test [12]: cAMP Responsive Elements (CRE) small molecule antagonists, cell-based qHTS assay (AID 1963591; active means well fitted inhibition curve with a large enough effect in the signal ratio in the repeat runs, not every such curve was filed as active; the % refers to the signal ratio). In a few lines:
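Reporter line CRE-bla HEK 293T in dialyzed-FBS DMEM; cells preincubated 18 h, treated 3 h with compound plus NKH477 (0.25 uM final); LiveBLAzer FRET, 2 h RT.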

The target in test [13] is Beta-2 adrenergic receptor (Homo sapiens) (UniProt P07550). Briefly: Adrenergic beta2 receptor (ADRB2) small molecule antagonists, cell-based qHTS assay (AID 1963592). Further: nearly all actives have a fitted effect of over 50% in size. Further: potency means the concentration at half of the fitted maximal effect. On activity change, negative = inhibition: series mostly up to about 92 µM. In a few lines:
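Assay format: CHO-ADRB2 cells, 18-20hr seeding at 37C/5% CO2, then compound plus 1nM isoproterenol agonist mix for 0.5hr RT. Homogeneous time-resolved fluorescence cAMP detection after 1hr, expressed as 665/615 nm ratio.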

Test [14] has as its target D(2) dopamine receptor (Homo sapiens) (UniProt P14416). The test can be described thus: Dopamine D2 receptor (DRD2) small molecule agonists, cell-based qHTS assay (AID 1963594). Further: nearly all actives have a fitted effect of over 35% in size. In a few lines: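 HEK293 cells stably expressing human DRD2, pre-treated with PDE inhibitor Ro20-1724 (0.1 mM final) and compound 10 min at room temperature, then stimulated with NKH477 (200nM […]) for 30 min. cAMP read by HTRF (665/620 nm).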

The target is the same in test [15]. The test can be described thus: Dopamine D2 receptor (DRD2) small molecule antagonists, cell-based qHTS assay (AID 1963595; active means well fitted inhibition curve with a large enough effect in the signal ratio in the repeat runs, with a control signal flat; the % refers to the signal ratio; further: potency means the concentration at half of the fitted maximal effect). An outline of the steps:
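Cells were plated and grown for 24 h at 37 °C. Ro20-1724 (0.1 mM final) went in first, then compound for 10 min. NKH477 (200 nM) with quinpirole (12 nM) followed for 30 min at RT, then HTRF detection reagents for 1 h.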

Test [16] can be described thus: cAMP Responsive Elements (CRE) small molecule agonists, cell-based qHTS assay (AID 1963590). In a few lines: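 Test agents in DMSO were incubated 3 h at 37 C/5% CO2 with CRE-bla HEK 293T cells seeded 18 h earlier; LiveBLAzer B/G FRET substrate was added and read after 2 h at room temperature.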
The target in test [17] is 5-hydroxytryptamine receptor 2A (Homo sapiens) (UniProt P28223). Briefly: 5-hydroxytryptamine receptor 2A (HTR2A) small molecule antagonists, cell-based qHTS assay (AID 1963586). Further: nearly all actives have a fitted effect of over 45% in size. An outline of the steps:
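CHO cells stably expressing human HTR2A were plated for 18 h at 37 C, then loaded with calcium dye for 1 h. Compounds were preincubated 5 min at room temperature before DOI (4 nM solution) was added. Kinetic fluorescence was read for 3 min.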

The target is the same in test [18]. The test can be described thus: 5-hydroxytryptamine receptor 2A (HTR2A) small molecule agonists, cell-based qHTS assay (AID 1963587). Further: nearly all actives have a fitted effect of over 30% in size. Further: potency means the concentration at half of the fitted maximal effect. In a few lines: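 CHO cells stably expressing human HTR2A, plated 18 h, loaded with calcium dye 1 h at 37 C. Agonist mode: compounds added and intracellular calcium fluorescence recorded kinetically for 2 min at 1 sec intervals.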

The target of test [19] is Muscarinic acetylcholine receptor M1 (Homo sapiens) (UniProt P11229). Briefly: Cholinergic receptor muscarinic 1 (CHRM1) small molecule antagonists, cell-based qHTS assay (AID 1963588). Further: nearly all actives have a fitted effect of over 40% in size. An outline of the steps: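 Compounds were tested at 15 concentrations in three independent runs. Dye-loaded CHRM1-CHO cells were exposed 5 min at room temperature before stimulation by acetylcholine added at 50nM. Intracellular calcium was read kinetically on FDSS for 3 min.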
Sequence of Muscarinic acetylcholine receptor M1 (Homo sapiens) (P11229 whole entry, looked up): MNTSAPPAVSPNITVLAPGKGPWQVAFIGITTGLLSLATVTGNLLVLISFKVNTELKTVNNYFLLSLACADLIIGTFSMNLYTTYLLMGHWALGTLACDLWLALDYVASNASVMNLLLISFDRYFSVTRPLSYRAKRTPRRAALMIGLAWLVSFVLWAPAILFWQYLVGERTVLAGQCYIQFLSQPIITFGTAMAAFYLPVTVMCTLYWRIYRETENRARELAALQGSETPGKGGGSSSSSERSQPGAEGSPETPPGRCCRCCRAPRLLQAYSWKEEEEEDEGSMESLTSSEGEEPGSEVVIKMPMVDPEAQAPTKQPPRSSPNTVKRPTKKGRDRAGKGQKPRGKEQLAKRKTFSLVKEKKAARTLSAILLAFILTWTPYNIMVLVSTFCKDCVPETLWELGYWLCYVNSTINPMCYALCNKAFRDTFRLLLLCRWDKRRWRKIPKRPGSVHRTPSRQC

Test [20] shares this target. The test can be described thus: Cholinergic receptor muscarinic 1 (CHRM1) small molecule agonists, cell-based qHTS assay (AID 1963589). Further: nearly all actives have a fitted effect of over 35% in size. In a few lines:
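Kinetic fluorescence (1 s intervals) of calcium-sensitive dye in human M1 CHO cells after compound addition; cells pre-incubated 18 h at 37 C/5% CO2 and dye-loaded 1 h.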

Unmarked numbers belong to inactive results. Records with an inconclusive call do not appear. Active and inactive are the calls of the source. Unless noted, the call rests on the fitted dose curve.
On the % scale 0 is the no-effect control and ±100 the full control effect.

Sequence of 5-hydroxytryptamine receptor 2A (Homo sapiens) (P28223 whole entry, looked up): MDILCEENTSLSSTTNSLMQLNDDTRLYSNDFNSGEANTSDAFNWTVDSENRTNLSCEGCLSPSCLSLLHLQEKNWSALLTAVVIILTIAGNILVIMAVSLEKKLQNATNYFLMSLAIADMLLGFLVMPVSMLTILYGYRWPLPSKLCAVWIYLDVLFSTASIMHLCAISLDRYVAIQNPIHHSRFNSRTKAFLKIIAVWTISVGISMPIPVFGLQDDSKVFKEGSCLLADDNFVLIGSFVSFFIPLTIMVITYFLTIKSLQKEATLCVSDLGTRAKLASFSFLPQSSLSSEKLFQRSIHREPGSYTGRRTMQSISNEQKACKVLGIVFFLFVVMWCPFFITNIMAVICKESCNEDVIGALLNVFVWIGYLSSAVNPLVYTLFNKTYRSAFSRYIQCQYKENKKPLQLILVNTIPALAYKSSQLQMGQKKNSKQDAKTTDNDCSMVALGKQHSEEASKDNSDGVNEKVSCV
Sequence of Beta-2 adrenergic receptor (Homo sapiens) (P07550 whole entry, looked up): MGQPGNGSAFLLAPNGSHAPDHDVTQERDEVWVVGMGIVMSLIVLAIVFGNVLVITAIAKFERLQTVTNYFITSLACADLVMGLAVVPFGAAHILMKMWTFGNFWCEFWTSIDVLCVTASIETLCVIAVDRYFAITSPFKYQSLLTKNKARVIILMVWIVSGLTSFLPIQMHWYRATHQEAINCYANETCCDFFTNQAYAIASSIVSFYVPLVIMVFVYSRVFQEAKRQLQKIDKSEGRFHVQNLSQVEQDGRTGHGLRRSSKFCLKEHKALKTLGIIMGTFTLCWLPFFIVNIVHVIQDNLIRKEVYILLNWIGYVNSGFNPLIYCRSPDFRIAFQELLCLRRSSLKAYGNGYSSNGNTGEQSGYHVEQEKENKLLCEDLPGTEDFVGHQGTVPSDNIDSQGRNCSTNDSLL
Sequence of KiSS-1 receptor (Homo sapiens) (Q969F8 whole entry, looked up): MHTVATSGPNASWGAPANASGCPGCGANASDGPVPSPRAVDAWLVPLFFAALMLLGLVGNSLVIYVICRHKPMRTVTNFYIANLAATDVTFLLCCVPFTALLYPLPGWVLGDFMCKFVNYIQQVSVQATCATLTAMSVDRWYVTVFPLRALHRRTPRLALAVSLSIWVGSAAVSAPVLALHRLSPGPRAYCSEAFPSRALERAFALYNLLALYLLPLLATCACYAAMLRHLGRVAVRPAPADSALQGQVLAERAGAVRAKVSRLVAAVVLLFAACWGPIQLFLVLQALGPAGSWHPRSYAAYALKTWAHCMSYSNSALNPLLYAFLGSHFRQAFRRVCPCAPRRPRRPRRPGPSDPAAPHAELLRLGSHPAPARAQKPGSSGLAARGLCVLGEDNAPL
Sequence of D(2) dopamine receptor (Homo sapiens) (P14416 whole entry, looked up): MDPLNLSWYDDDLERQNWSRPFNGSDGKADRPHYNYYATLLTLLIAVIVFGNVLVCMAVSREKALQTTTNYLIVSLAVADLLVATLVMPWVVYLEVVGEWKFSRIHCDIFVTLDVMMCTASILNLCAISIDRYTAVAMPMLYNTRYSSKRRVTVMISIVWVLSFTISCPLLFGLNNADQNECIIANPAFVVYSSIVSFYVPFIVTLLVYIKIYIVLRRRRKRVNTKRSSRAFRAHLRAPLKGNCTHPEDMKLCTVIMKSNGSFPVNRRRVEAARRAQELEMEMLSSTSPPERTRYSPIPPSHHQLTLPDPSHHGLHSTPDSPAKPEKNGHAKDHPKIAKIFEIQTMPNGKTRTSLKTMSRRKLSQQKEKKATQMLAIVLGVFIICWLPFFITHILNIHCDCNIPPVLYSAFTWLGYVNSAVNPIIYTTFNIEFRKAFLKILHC

As for `O=C(N/N=C/c1ccc([N+](=O)[O-])o1)c1cc([N+](=O)[O-])cc([N+](=O)[O-])c1O`, the Potency result in test [1], in test [3], in [4], in test [5], in test [6] and in test [7] was “inactive” throughout. The Potency entry in [8], in [9], in [10], in [11], in test [12] and in [13] was “inactive” in each case. Further, the Potency entry in [14] and in [15] was “inactive” throughout. Besides, the Potency in test [2] was 29.8 µM (active).
Take `ClCC(Cl)Cl`: the Potency result in test [1], in [2], in test [3], in test [4], in [5] and in test [6] was “inactive” throughout. Also, the Potency result in [7], in test [8], in test [9], in test [10], in [11] and in test [16] was “inactive” throughout. For the same compound, the Potency entry in [12], in [13], in test [14] and in [15] was “inactive” each time.
For `C[As+](C)(C)CC(=O)[O-]`, the Potency result in [1], in test [2], in [3], in test [4], in test [5] and in test [6] was “inactive” throughout. Further, the Potency entry in [7], in test [8], in test [9], in test [10], in test [17] and in [18] was “inactive” throughout. Further, the Potency result in test [19], in test [20], in test [16], in test [12], in test [13] and in [14] was “inactive” each time. The Potency entry in test [15] was “inactive”.
As to `Cc1ccc2c(c1)C1CN(C)CCC1N2` (stereo not given), the activity change, negative = cytotoxicity in [1] was -10.1% [at 19 µM]; in [8], -1.76% [at 13.5 µM]; in [9] it was -8.73% [at 13.5 µM]; in test [10], 13.5% [at 13.5 µM]. The activity, positive = activation in test [2] was -3.42% [at 19 µM]. In addition, in test [3], the activity change was 1.2% [at 11.8 µM, hits give high values]. In addition, the activation was -0.319% [at 15.8 µM] in [4]; -0.508% [at 11.8 µM] in test [5]; 3.07% [at 13.5 µM] in [6]; -0.463% [at 13.6 µM] in [7]; 0% [at 13.5 µM] in test [11]; -0.313% [at 15.8 µM] in [20]. Moreover, the results for the activation in [16] and in test [14] were -1.75% [at 19 µM] and -2.85% [at 19 µM], respectively. Besides, the Potency in [18] is 0.165 µM (active). The activity change, negative = inhibition in test [12] is -7.6% [at 18.9 µM]; in test [13] it was -2.7% [at 19 µM].
As to `Cc1ccc2nc3sc(=O)sc3nc2c1`, the figures for the Potency in test [1] and in test [2] were 3.66 µM (active) and 1.64 µM (active), respectively. For the same compound, the activity change in [3] is -0.0057% [at 11.8 µM, hits give high values]. Further, the activation in test [4] was -1.66% [at 15.8 µM]; in test [5], -0.174% [at 11.8 µM]; in [6] it was 12.4% [at 13.5 µM]; in test [7], 0.351% [at 13.6 µM]; in test [20], -0.991% [at 15.8 µM]; in test [14], 1.16% [at 19 µM]. Also, the activity change, negative = cytotoxicity in test [8] was 4.93% [at 13.5 µM]; in test [9], -3.16% [at 13.5 µM]; in test [10] it was -2.54% [at 13.5 µM]. For the same compound, the activity, negative = inhibition in test [17] is 8.83% [at 12.7 µM]; in test [19], 5.56% [at 12.6 µM]. Besides, the values for the activity change, negative = inhibition in [12] and in [13] were 1.33% [at 18.9 µM] and -4.14% [at 19 µM], respectively.
Regarding `Fc1ccc(C(OCCN2CCN(CCCc3ccccc3)CC2)c2ccc(F)cc2)cc1`, the figures for the Potency in [1], in test [13] and in test [15] were 13.3 µM (active), 29.8 µM (active) and 26.6 µM (active), respectively. Also, the Potency entry in [2], in test [3], in test [4], in test [5], in [6] and in test [7] was “inactive” each time. Moreover, the Potency result in test [8], in test [9], in test [10], in test [18], in test [19] and in test [20] was “inactive” in each case. In addition, in test [14], the Potency entry was “inactive”.
Turning to `COC(=O)C(C)N(C(=O)Cc1ccccc1)c1c(C)cccc1C` (stereo not given), the Potency entry in test [1], in test [2], in test [3], in [4], in [5] and in test [6] was “inactive” each time. Further, the Potency result in test [7], in [8], in test [9], in [10], in [17] and in test [18] was “inactive” throughout. The Potency result in test [19], in test [20], in [13] and in test [14] was “inactive” throughout.

The record behind these values is PubChem BioAssay (Tox21).
